Assay outcomes deposited in PubChem BioAssay by National Center for Advancing Translational Sciences (NCATS).
BLM inh: inhibitors of human Bloom syndrome helicase BLM; Potency, µM (top dose mostly 56.1 µM), inactives show top-dose activity change, negative = inhibition, usual class: inhibitors; actives 0.2% (n = 350,000); AID 2528; recombinant BLM DNA unwinding, fluorescence dequenching;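 also: plate controls were vehicle for no effect and no enzyme for full effect; nearly all actives have a fitted effect of over 35% in size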
GoLoco inh red: RGS12 GoLoco-Gai1 interaction inhibition | P63096 | Gai1:RGS12 GoLoco peptide FP, rhodamine, 10 min | Potency, µM (highest dose often 61.6 µM), inactives show at the top dose activity, negative = inhibition, most hits filed as inhibitors | actives 0.44% (n = 230,000) | AID 880; active = well fitted inhibition curve with a large enough effect, not every such curve was filed as active; inactive = no such curve, though single readings can be large or run the other way; also: % is scaled to controls: 0 for no effect and ±100 for the full control effect; nearly all actives have a fitted effect of over 30% in size
RECQ1 helicase: inhibitors of human RECQ1 DNA helicase; RECQ1 DNA unwinding, red fluorescence kinetic read; Potency, µM (doses to about 57.3 µM), inactives show at the highest dose activity, negative = inhibition, hits mostly inhibitors; actives 0.54% (n = 240,000);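 also: plate controls were vehicle for no effect and no enzyme for full effect; nearly all actives have a fitted effect of over 30% in size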
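RECQ1T1 50 nM; forked duplex (20 bp + 30-nt ss tails) 200 nM, ATP 2 mM final; pH 8.0, 2 mM MgCl2, 2.5 ug/ml poly(dI-dC); 15 min compound preincubation; discontinuous kinetic read over 2 h at RT.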
TRb SRC2 PPI: disrupts binding of human TR beta to SRC2; P10828; TRbeta-SRC2 peptide binding, fluorescence polarization; receptor liganded with 1 µM T3; Potency, µM (series often up to 106 µM), without a hit: top-dose activity change, negative = inhibition, usual class: inhibitors; actives 0.065% (n = 280,000);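 also: plate controls were bound peptide for no effect and peptide without receptor for full effect; nearly all actives have a fitted effect of over 50% in size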
Target sequence (P10828 whole entry, looked up): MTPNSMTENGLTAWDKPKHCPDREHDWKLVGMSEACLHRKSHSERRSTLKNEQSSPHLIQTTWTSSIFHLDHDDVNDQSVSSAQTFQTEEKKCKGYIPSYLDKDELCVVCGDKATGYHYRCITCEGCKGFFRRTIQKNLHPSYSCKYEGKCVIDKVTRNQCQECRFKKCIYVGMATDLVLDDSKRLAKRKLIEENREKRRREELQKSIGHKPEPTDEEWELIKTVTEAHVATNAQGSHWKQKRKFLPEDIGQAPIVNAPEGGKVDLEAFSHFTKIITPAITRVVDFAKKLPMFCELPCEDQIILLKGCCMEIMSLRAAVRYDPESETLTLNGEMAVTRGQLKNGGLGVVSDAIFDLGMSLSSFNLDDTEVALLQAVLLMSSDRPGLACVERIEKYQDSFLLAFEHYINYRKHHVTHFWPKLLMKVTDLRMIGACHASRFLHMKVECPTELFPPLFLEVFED
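Assay buffer: 20 mM Tris-HCl, 100 mM NaCl, 10% glycerol, 1 mM EDTA, 0.01% NP-40, 1 mM DTT, 1 uM T3, 5% DMSO; TRb LBD 0.6 uM, Texas Red SRC2 20 nM; FP after 5 hr.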
ERG Ets-DNA blk: ERG Ets/DNA interaction inhibition. P11308. fluorescence polarization, His-ERG Ets domain / labelled DNA. Potency, µM (titrated, usually from 76.9 µM), for the others: at the highest dose FP activity, negative = inhibition, most hits filed as inhibitors. actives 0.028% (n = 370,000). AID 624246; active = well fitted inhibition curve with a large enough effect in the polarisation, with a control signal flat; inconclusive = small, poorly fitted or top-dose-only effect, or effect the other way, or a change in a side signal; inactive = no such curve, though single readings can be large or run the other way; the % refers to the polarisation;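 also: polarization taken with two DNA probes labelled with fluorescein and Texas red; % of control where 0% means no effect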
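His-tagged ERG Ets domain (1 uM in the protein solution; 300mM KCl, 50mM Tris-HCl, 1mM EDTA, 1mM DTT, pH 7.5) received compound, then a probe mix of 5 nM fluorescein-DNA and 100nM Texas-615-DNA. Fluorescence polarization was read for both dyes.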
TR SRC2 fluor cs: alters Texas Red total fluorescence, flagging assay interference | TRb/SRC2 Texas Red total fluorescence interference | Potency, µM (titrated, usually from 106 µM), without a hit: at the top dose fluorescence change, negative = quenching | actives 0.29% (n = 280,000); active = well fitted curve in either direction with a large enough effect; inconclusive = small, poorly fitted or top-dose-only effect; also: % is scaled to controls: 0 for no effect and ±100 for the full control effect
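Human TRb ligand-binding domain at 0.6 uM with 20 nM Texas Red SRC2 peptide in Tris buffer containing 1 uM T3 and 5% DMSO, incubated with compound 5 h at ambient temperature. Total fluorescence (555/632 nm) calculated as parallel + 2 × perpendicular.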
Starred values were filed as active, the others as inactive; i = inactive; ? = inconclusive; nt = no result given; [ ] = another dose, or the depositor's remark. Sampled rows, rich in hits. Any-hit rate of the full collection: about 0.71%. Unless noted, calls follow the shape of the dose curve; as a rule, active = well fitted curve in the direction sought with a large enough effect; inconclusive = small, poorly fitted or top-dose-only effect, or another doubt; inactive = no such curve, though single readings can be large; an effect the other way counts as inactive or inconclusive. Potency is read from the fitted curve at half-maximal effect.

SMILES	BLM inh	GoLoco inh red	RECQ1 helicase	TRb SRC2 PPI	ERG Ets-DNA blk	TR SRC2 fluor cs
O=C(O)c1ccc(Nc2cc(Cl)c3nonc3c2[N+](=O)[O-])cc1	-2%	14µM*	10%	5%	-7%	-2%
CC(C)CCCCCCNC(=S)Nc1ccc(S(=O)(=O)N2CCOCC2)cc1	-4%	1%	40µM*	0%[53 µM]	-11%	-2%[53 µM]
CCSc1ncc(Cl)c(C(=O)Nc2nc3ccc(Cl)cc3s2)n1	1%	nt	nt	2%	-3%	10%
COc1ccc(NC(=O)c2cc3c(-c4ccc(OC)c(OC)c4)nn(C)c3s2)cc1OC	?	-1%	18%	-25%	?	1%
CSc1cccc(NC(=O)CN2C(=O)COc3ccc(Cl)cc32)c1	-5%	nt	nt	-3%	2%	0%
CCCCOc1ccc(C(=O)N2CCN(CCc3ccncc3)CC2)cc1	1%	nt	nt	-11%	-4%	6.3µM*[quencher]
Cc1ccc(C)c(N2CCN(c3ncnc4c3nc3n4CCCC3)CC2)c1	-6%	nt	nt	-7%	-7%	20µM*[quencher]
CCOC(=O)c1ccc2c(c1)n(CCO)c(C)[n+]2CC	5%	1.6µM*	-12%	-2%	-1%	2%
CCCCCCCCOC(=O)c1cc(O)c(O)c(O)c1	nt	nt	nt	5%[201 µM]	nt	-3%[201 µM]
CCCCCCCC/C=C\CCCCCCCCCCCCC	nt	nt	nt	-3%[201 µM]	nt	-1%[201 µM]
CCN1C(=O)/C(=C\N(C(C)=O)c2ccccc2)OC1=S	0%	2%	3%	-9%	4%	-7%
N#Cc1cc(-c2ccccc2)nn1-c1ccccc1	-2%	13µM*	-5%	-12%	4%	-2%
Cc1cccc(-n2c(O)c(C=Nc3cc(O)ccc3C)c3ccccc3c2=O)n1	-19%	14%	-1%	-3%	20%	-7%
Cc1nc(-c2coc3c(O)c(O)ccc3c2=O)cs1	4%	-8%	i	7%	nt	-4%
CCC(=O)NC1=C(Cl)C(=O)C(NC(=O)CC)=C(Cl)C1=O	-12%	1.3µM*	-8%	8%	-23%	0%
O=C(Cc1ccc(S(=O)(=O)N2CCOCC2)s1)Nc1ccc(N2CCOCC2)cc1	-9%	17%	-15%	0%	-4%	-4%
NC(=O)C[N+]1(CC#CC(O)(c2ccccc2)c2ccccc2)CCCC1	-17%	8.9µM*	-7%	0%	-3%	-5%
CS[C@@H](CC(=O)O)C(=O)O	nt	3%[14.2 µM]	nt	nt	nt	nt
O=C(O)C(Cc1ccccc1)N1C(=O)/C(=C/C=C/c2ccco2)SC1=S (configuration not stated)	22µM*	58%	2.8µM*	27%	107%	?
CCN(CC)c1ccc(N=Cc2cc(Br)ccc2O)cc1	-10%	91%	-1%	50µM*	31%	11%
Cc1cccc(CNc2ccnc(-c3ccccc3C(F)(F)F)n2)c1	-6%	-8%	-7%	nt	nt	nt
Cc1cc(=O)[nH]c2ccccc12	0%	6%	-13%	3%	-4%	-4%
Cc1c2oc3c(C)ccc(C(=O)NC4C(=O)NC(C(C)C)C(=O)N5CCCC5C(=O)N(C)CC(=O)N(C)C(C(C)C)C(=O)OC4C)c3nc-2c(C(=O)NC2C(=O)NC(C(C)C)C(=O)N3CCCC3C(=O)N(C)CC(=O)N(C)C(C(C)C)C(=O)OC2C)c(N)c1=O (configuration not stated)	nt	9%	3.2µM*	-4%	nt	-1%
COc1cc2c(cc1OC)n(CC(=O)c1ccc(C)cc1)c(=O)n1nc(CCn3nc(C)cc3C)nc21	-3%	nt	nt	-2%	4%	1%
Cc1nc2c(c(=O)n1CCC1=CCCCC1)c1nc3ccccc3nc1n2/N=C/c1ccco1	-23%	36%	28µM*	25%	2%	-28%
CCCn1cc(S(=O)(=O)c2ccc(C)c(C)c2)c(=O)c2cc(F)c(N3CCC(C)CC3)cc21	-4%	nt	nt	-6%	-3%	?
O=C(CSc1ccccc1)Nc1nc2ccccc2[nH]1	-8%	nt	-1%	-4%	12%	3%
